Test results reported in PubChem BioAssay (EPA / NIEHS).
Records with an inconclusive call do not appear. Calls of active or inactive are those of the source. Rule for the calls, unless noted: active = hit-call score of the fitted dose curve at least 0.9, where 1 is the maximum; inactive = score below 0.9.

Key:
[1] = TOX21_p53_BLA_p2_viability: Viability Assessment in the Tox21 HCT-116 p53 Agonism Beta-lactamase Assay, Phase 2 (AID 2283591; active = hit-call score of the fitted dose curve at least 0.9, where 1 is the maximum;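 note: compound exposure lasted 16 h at 37 °C; actives lower the ATP signal meaning cytotoxicity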)
How it was run: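 HCT-116 p53-bla cells (4000/well) rested 5 h at 37C, then received compounds in DMSO (217-fold dilution) for 16 h at 37C, 5% CO2. After the CCF4 read, CellTiter-Glo was added; ATP luminescence was read after 30 min at room temperature.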

[2] = TOX21_p53_BLA_p3_viability: Viability Assessment in the Tox21 HCT-116 p53 Agonism Beta-lactamase Assay, Phase 3 (AID 2283593; active = hit-call score of the fitted dose curve at least 0.9, where 1 is the maximum;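 note: cells exposed to compound for 16 h before reading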)
How it was run: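 HCT-116 cells (4000/well) rested 5 h at 37C, then got DMSO compounds by pin tool (217-fold dilution) for 16 h at 37C, 5% CO2. After the bla read, CellTiter-Glo was added and luminescence read at 30 min, room temperature.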

[3] = target: Cellular tumor antigen p53 (Homo sapiens) (UniProt P04637); experiment: TOX21_p53_BLA_p3_ratio: Tox21 HCT-116 p53 Agonism Beta-lactamase Assay, Ratio, Phase 3 (AID 2283596; active = hit-call score of the fitted dose curve at least 0.9, where 1 is the maximum)
Cellular tumor antigen p53 (Homo sapiens), sequence (P04637 whole entry, looked up): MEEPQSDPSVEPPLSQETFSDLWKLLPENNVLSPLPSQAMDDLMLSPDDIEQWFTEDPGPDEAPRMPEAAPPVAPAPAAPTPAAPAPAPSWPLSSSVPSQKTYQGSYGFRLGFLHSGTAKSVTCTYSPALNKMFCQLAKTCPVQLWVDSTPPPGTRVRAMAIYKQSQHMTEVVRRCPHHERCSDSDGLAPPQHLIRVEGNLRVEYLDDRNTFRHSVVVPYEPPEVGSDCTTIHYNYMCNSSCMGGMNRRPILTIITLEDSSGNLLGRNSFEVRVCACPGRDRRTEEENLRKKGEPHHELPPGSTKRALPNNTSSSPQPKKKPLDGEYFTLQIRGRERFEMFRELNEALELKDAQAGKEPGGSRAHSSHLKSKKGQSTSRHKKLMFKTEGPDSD
How it was run: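 HCT116 p53-bla cells (4000/well) given compound in DMSO (217-fold dilution) after 5 h, incubated 16 h at 37C. CCF4-AM substrate 2 h at room temperature; 460/530 nm emission ratio, gain fitted against DMSO.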

[4] = TOX21_p53_BLA_p4_viability: Viability Assessment in the Tox21 HCT-116 p53 Agonism Beta-lactamase Assay, Phase 4 (AID 2283597; active = hit-call score of the fitted dose curve at least 0.9, where 1 is the maximum;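 note: hits lower the luminescence signal meaning cytotoxicity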)
How it was run: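 Luminescent ATP readout (CellTiter-Glo, 30 min, room temperature) in the same wells as the p53 bla ratio. HCT116 cells were treated for 16 h at 37C with DMSO-dissolved compounds.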

[5] = target: Cellular tumor antigen p53 (Homo sapiens) (UniProt P04637); experiment: TOX21_p53_BLA_p5_ratio: Tox21 HCT-116 p53 Agonism Beta-lactamase Assay, Ratio, Phase 5 (AID 2283599; active = hit-call score of the fitted dose curve at least 0.9, where 1 is the maximum)
How it was run: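 HCT-116 cells carrying a p53-inducible beta-lactamase reporter were seeded at 4000 cells/well and dosed after 5 h with compound in DMSO (217-fold dilution). After 16 h at 37C, CCF4-AM substrate was added for 2 h, and the 460/530 nm emission ratio was scored as gain-of-signal versus DMSO.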

[6] = TOX21_p53_BLA_p5_viability: Viability Assessment in the Tox21 HCT-116 p53 Agonism Beta-lactamase Assay, Phase 5 (AID 2283600; active = hit-call score of the fitted dose curve at least 0.9, where 1 is the maximum)
How it was run: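 Seeded cells (4000/well) settle 5 h before compound addition. Plates then incubate 16 h at 37C, receive FRET substrate for 2 h, and finally CellTiter-Glo, with luminescence measured after a 30 min room-temperature incubation.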

[7] = target: Cellular tumor antigen p53 (Homo sapiens) (UniProt P04637); experiment: TOX21_p53_BLA_p4_ratio: Tox21 HCT-116 p53 Agonism Beta-lactamase Assay, Ratio, Phase 4 (AID 2283601; active = hit-call score of the fitted dose curve at least 0.9, where 1 is the maximum)
How it was run: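 HCT116 cells carrying an inducible beta-lactamase reporter were plated at 4000 cells/well, rested 5 h, then exposed to compounds in DMSO (217-fold dilution) for 16 h at 37C. CCF4-AM substrate was loaded 2 h at room temperature; 460/530 nm emission ratio scored gain-of-signal versus DMSO.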

[8] = CCTE_Shafer_MEA_dev_firing_rate_mean: CCTE's Neural Network Formation Assay for Mean Firing Rate, Shafer Lab (AID 2284031);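 note: curve fitted for loss of firing so AC50 reflects decreased mean firing rate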
How it was run: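 Primary rat cortical neurons on 48-well MEA plates, exposed from plating day 0 with dosing renewed on DIV 5 and 9. Mean well firing rate over active electrodes, recorded days 5, 7, 9, 12, summarised as trapezoidal AUC.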

[9] = CCTE_Shafer_MEA_dev_per_burst_spike_percent: CCTE's Neural Network Formation Assay for Percent of Spikes in a Burst, Shafer Lab (AID 2284032);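 note: fitted as a decrease in burst spike percentage below DMSO baseline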
How it was run: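 Rat primary cortical neurons on 16-electrode MEA wells, dosed from plating day 0 for 12 days with renewal on DIV 5 and 9; spikes-in-bursts percentage averaged over bursting electrodes, collapsed as AUC across days 5, 7, 9, 12; loss direction versus DMSO.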

[10] = CCTE_Shafer_MEA_dev_active_electrodes_number: CCTE's Neural Network Formation Assay for Number of Active Electrodes, Shafer Lab (AID 2284040; active = hit-call score of the fitted dose curve at least 0.9, where 1 is the maximum;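 note: potency for loss of active electrodes versus DMSO so lower counts are hits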)
How it was run: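 Primary rat cortical neurons on 16-electrode MEA wells, exposed from day 0 through day 12 with compound renewed at DIV 5 and 9 feeds. Active electrodes (mean firing ≥5 spikes/min) counted at DIV 5, 7, 9, 12; trapezoidal AUC across days, loss-of-signal versus DMSO.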

[11] = CCTE_Shafer_MEA_dev_burst_rate: CCTE's Neural Network Formation Assay for Burst Rate, Shafer Lab (AID 2284042);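 note: potency for loss of burst rate below DMSO control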
How it was run: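 Exposure ran continuously over 12 days of network development in rat cortical cultures, with compound refreshed during full media changes on DIV 5 and 9. Single-electrode bursts per recording time, well-mean over active electrodes, trapezoidal AUC across days 5–12, fitted downward relative to DMSO.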

[12] = CCTE_Shafer_MEA_dev_per_burst_interspike_interval: CCTE's Neural Network Formation Assay for Burst Interspike Interval, Shafer Lab (AID 2284044);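 note: mean spike spacing inside bursts as AUC over recordings on days 5 7 9 12; potency for a decrease of within-burst interspike interval below DMSO level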
How it was run: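 Spontaneous activity of maturing rat cortical networks is recorded on DIV 5, 7, 9 and 12 under chronic compound exposure beginning at plating. Endpoint: burst interspike interval well-mean, collapsed into trapezoidal AUC and fitted in the negative direction relative to DMSO.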

[13] = CCTE_Shafer_MEA_dev_burst_duration_mean: CCTE's Neural Network Formation Assay for Mean Burst Duration, Shafer Lab (AID 2284045);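 note: curve fitted for loss meaning shorter burst duration than DMSO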
How it was run: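 Primary rat cortical neurons on PEI-coated 16-electrode MEA wells, exposed from plating through day 12 with compound renewed at DIV 5 and 9; spontaneous activity recorded days 5, 7, 9, 12. Well-mean burst duration collapsed as trapezoidal AUC, fitted for loss versus DMSO.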

[14] = CCTE_Shafer_MEA_dev_interburst_interval_mean: CCTE's Neural Network Formation Assay for Mean Interburst Interval, Shafer Lab (AID 2284046);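 note: well-mean interburst interval of bursting electrodes as AUC over four recording days; curve fitted for decrease in interburst interval relative to DMSO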
How it was run: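 Primary rat cortical neurons on PEI-coated 48-well MEA plates (laminin added with cells at plating) (16 electrodes/well), exposed from plating day 0 with renewal at DIV 5 and 9. Mean inter-burst interval averaged over bursting electrodes, AUC across days 5, 7, 9, 12; DMSO baseline.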

[15] = CCTE_Shafer_MEA_dev_inter_network_spike_interval_mean: CCTE's Neural Network Formation Assay for Mean Inter-network Spike Interval, Shafer Lab (AID 2284047);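 note: potency for a decrease in mean inter-network spike interval below DMSO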
How it was run: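 Mean time between consecutive network-spike peaks, recorded extracellularly (adaptive spike detection) on DIV 5, 7, 9 and 12, summarized as trapezoidal AUC. Rat cortical cultures on MEAs dosed continuously days 0–12, re-dosed at feeds; loss-of-signal fit relative to DMSO.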

[16] = CCTE_Shafer_MEA_dev_network_spike_number: CCTE's Neural Network Formation Assay for Number of Network Spikes, Shafer Lab (AID 2284048);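 note: synchronized bursts across electrodes counted on days 5 7 9 12 and integrated as AUC; fit as a loss of signal meaning fewer network spikes than DMSO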
How it was run: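 Primary rat cortical neurons were seeded at 1.5 x 10^5 cells/well on PEI-coated 16-electrode MEA wells with laminin, exposed from plating day 0, compound renewed at DIV 5 and 9. Network spikes were recorded on days 5, 7, 9, 12 and summarized as trapezoidal AUC versus DMSO.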

[17] = CCTE_Shafer_MEA_dev_spike_duration_mean: CCTE's Neural Network Formation Assay for Mean Spike Duration, Shafer Lab (AID 2284051);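 note: mean network spike duration pooled as area under curve over DIV 5 to 12 recordings; potency for a decrease in mean network spike duration versus DMSO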
How it was run: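 Spontaneous activity was recorded on days 5, 7, 9 and 12 from rat cortical cultures grown on microelectrode arrays and dosed continuously from day 0, with media and compound renewed after the DIV 5 and 9 recordings. Network-spike duration was collapsed by area under the curve.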

[18] = CCTE_Shafer_MEA_dev_network_spike_duration_std: CCTE's Neural Network Formation Assay for Standard Deviation of Network Spike Duration, Shafer Lab (AID 2284052);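 note: hits are decreases in network spike duration SD versus DMSO vehicle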
How it was run: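 Network spike duration variability was collapsed across recordings on days 5, 7, 9 and 12 by trapezoidal area-under-curve and fitted downward against DMSO. Cultures were rat cortical neurons on PEI-coated MEA plates, dosed continuously from plating, refed with compound DIV 5/9.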

[19] = CCTE_Shafer_MEA_dev_per_network_spike_spike_number_mean: CCTE's Neural Network Formation Assay for Mean Number of Spikes in a Network Spike, Shafer Lab (AID 2284053);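 note: fitted as decrease in spikes per network spike relative to DMSO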
How it was run: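 Mean spike count within each network spike, taken in a 0.05 s window at its peak, was recorded on days 5, 7, 9 and 12 and integrated as trapezoidal area under the curve. Rat cortical cultures on MEA plates received continuous compound from day 0, refreshed at medium changes on DIV 5 and 9.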

Measured: AC50

CCC[CH2][Sn]([CH2]CCC)([CH2]CCC)[O][Sn]([CH2]CCC)([CH2]CCC)[CH2]CCC
active: [1] 708 nM | [2] 236 nM | [3] 348 nM | [4] 668 nM | [5] 2030 nM | [6] 1370 nM | [7] 2220 nM | [8] 24.5 nM | [9] 34.2 nM | [10] 42.9 nM | [11] 29.1 nM | [12] 76.8 nM | [13] 34 nM | [14] 76.2 nM | [15] 31.5 nM | [16] 56.4 nM | [17] 30.8 nM | [18] 31.2 nM | [19] 29 nM
